Laboratory results from the supplement of paper PMC10849652.
Targets with a hit are over-represented here; the source holds about 8,800 in all. About 0.5% of all pairs of compound and target were hits. Unmarked numbers belong to inactive results.

Legend:
Experiment in all cases: log2 fold change, soluble protein after heating vs DMSO (PISA); higher = thermal stabilisation; K562 lysate, 10 uM; active = over 0.2 and 3.5 SD of the protein, either way, in both replicates (recomputed)
[1] = compound: NCC(=O)Nc1ccc(-n2nc(C(F)(F)F)cc2-c2ccc3c(ccc4ccccc43)c2)cc1
Outline: (§1)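 A 30 min treatment with 10 μM compound was applied to crude K562 extract at 1 mg/mL protein in PBS pH 7.4 with 1 mM MgCl2. Heating for 3 min spanned 48°C-58°C, after which aliquots were pooled, adjusted to 0.5% NP-40 at 4°C and spun at 21,000xg for 90 min. TMTpro 16plex LC-MS/MS of the supernatant, with channel sums equalised, gave values recorded as log-two fold change in thermal stability against solvent controls, from duplicates.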

vorinostat = compound: O=C(CCCCCCC(=O)Nc1ccccc1)NO [vorinostat]
Outline: as §1

silmitasertib = compound: O=C(O)c1ccc2c(c1)nc(Nc1cccc(Cl)c1)c1ccncc12 [silmitasertib]
Outline: as §1

[2] = compound: O=C1NC(=O)C(c2cnc3ccccn23)=C1c1cn2c3c(cc(F)cc13)CN(C(=O)N1CCCCC1)CC2
Outline: as §1

entospletinib = compound: c1cn2cc(-c3ccc4cn[nH]c4c3)nc(Nc3ccc(N4CCOCC4)cc3)c2n1 [entospletinib]
Outline: as §1

Chain of UniProt Q9H1I8 (Q9H1I8 whole entry, looked up): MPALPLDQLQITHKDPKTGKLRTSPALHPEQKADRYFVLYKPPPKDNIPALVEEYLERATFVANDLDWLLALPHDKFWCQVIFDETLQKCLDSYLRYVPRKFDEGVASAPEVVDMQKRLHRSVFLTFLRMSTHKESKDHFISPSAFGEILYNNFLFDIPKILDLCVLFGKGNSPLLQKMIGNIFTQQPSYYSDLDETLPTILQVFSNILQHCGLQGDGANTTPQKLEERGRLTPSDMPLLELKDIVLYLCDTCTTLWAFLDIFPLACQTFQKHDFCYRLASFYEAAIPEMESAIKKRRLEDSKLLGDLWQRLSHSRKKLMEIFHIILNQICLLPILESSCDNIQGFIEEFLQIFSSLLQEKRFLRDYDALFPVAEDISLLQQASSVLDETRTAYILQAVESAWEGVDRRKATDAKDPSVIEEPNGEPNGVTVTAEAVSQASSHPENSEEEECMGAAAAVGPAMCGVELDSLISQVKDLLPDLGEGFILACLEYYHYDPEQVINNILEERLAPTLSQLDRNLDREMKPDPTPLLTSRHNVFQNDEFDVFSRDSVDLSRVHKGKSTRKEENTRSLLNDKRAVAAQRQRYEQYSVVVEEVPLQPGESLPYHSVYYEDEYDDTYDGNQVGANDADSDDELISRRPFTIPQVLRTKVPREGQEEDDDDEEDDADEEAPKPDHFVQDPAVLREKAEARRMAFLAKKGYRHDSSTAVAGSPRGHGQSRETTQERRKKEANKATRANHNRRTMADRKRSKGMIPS
Chain of UniProt O14617 (O14617 whole entry, looked up): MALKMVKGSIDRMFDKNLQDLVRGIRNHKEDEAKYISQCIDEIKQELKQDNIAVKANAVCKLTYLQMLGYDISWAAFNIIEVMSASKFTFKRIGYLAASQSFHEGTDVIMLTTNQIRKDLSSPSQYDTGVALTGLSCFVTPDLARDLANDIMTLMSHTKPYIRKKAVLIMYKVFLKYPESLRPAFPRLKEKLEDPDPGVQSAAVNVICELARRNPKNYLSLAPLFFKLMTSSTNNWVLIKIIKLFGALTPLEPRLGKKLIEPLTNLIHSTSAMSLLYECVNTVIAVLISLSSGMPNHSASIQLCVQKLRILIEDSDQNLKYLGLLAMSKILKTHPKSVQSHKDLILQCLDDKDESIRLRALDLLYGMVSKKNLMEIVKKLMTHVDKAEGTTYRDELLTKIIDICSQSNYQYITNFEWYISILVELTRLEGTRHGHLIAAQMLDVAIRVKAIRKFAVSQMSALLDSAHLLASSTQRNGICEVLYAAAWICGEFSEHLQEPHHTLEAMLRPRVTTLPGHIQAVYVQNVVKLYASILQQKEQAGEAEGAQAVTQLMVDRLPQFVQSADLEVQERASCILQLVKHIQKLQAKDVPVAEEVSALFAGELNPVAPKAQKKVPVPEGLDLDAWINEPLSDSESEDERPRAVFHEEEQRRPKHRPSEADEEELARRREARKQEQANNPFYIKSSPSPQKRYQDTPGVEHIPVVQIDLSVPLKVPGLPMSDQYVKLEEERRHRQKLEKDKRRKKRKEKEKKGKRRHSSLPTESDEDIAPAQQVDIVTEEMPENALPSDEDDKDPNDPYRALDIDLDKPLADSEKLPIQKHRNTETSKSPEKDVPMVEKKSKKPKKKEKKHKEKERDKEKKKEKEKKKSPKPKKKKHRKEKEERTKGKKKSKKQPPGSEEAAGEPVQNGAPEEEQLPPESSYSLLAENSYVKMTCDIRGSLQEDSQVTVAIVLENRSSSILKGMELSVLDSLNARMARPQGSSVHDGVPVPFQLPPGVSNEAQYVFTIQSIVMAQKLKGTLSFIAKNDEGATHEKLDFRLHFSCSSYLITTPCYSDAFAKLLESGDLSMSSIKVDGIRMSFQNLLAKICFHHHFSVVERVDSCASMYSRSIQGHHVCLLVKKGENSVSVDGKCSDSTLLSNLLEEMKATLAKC
Chain of UniProt P51649 (P51649 whole entry, looked up): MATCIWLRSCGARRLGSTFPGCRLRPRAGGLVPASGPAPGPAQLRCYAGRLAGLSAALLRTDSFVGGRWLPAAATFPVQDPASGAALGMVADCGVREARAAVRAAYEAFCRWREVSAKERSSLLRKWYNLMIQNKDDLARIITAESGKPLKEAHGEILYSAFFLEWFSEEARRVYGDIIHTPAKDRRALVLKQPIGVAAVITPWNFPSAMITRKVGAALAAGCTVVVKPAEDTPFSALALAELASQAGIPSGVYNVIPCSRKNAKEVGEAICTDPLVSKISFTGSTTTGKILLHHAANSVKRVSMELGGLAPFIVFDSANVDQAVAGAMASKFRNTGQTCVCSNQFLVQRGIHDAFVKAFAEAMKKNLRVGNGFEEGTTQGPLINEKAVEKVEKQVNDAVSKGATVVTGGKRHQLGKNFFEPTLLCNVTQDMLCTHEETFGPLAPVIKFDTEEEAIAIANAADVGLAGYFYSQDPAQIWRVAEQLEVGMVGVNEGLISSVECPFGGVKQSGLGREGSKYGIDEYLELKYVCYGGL
Chain of UniProt O43865 (O43865 whole entry, looked up): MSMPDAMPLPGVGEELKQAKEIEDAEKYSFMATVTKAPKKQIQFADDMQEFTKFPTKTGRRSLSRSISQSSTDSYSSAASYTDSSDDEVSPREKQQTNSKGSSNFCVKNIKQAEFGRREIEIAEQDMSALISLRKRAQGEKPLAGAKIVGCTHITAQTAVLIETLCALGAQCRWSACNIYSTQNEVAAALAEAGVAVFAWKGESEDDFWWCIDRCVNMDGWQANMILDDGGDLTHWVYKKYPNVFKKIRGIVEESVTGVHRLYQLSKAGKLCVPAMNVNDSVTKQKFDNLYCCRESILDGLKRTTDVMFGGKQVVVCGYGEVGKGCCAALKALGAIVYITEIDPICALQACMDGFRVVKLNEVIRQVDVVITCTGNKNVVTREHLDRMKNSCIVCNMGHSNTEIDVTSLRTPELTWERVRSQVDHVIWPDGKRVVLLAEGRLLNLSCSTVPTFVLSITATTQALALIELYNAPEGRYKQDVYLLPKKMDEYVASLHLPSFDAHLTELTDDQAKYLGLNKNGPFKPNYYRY
Chain of UniProt Q12797 (Q12797 whole entry, looked up): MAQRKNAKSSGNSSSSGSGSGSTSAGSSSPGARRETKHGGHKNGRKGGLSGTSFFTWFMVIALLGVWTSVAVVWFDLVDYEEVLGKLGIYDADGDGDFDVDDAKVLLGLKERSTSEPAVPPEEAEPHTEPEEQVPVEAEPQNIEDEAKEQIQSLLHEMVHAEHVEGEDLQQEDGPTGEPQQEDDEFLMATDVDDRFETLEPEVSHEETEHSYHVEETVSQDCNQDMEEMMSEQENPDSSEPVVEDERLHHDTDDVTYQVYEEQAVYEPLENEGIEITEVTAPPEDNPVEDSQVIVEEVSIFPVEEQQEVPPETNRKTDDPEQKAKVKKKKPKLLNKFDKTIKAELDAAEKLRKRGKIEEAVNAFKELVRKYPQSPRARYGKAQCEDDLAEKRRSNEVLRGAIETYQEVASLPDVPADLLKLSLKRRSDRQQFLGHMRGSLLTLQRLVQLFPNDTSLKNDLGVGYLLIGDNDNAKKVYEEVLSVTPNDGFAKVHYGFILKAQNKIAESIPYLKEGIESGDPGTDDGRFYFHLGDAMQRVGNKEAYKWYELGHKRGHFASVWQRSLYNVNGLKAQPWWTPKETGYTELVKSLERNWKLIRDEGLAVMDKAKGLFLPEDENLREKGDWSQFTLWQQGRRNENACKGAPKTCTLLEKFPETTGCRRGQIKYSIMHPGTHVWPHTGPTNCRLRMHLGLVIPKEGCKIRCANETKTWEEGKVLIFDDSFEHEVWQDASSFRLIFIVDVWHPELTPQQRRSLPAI
Chain of UniProt Q8N2K0 (Q8N2K0 whole entry, looked up): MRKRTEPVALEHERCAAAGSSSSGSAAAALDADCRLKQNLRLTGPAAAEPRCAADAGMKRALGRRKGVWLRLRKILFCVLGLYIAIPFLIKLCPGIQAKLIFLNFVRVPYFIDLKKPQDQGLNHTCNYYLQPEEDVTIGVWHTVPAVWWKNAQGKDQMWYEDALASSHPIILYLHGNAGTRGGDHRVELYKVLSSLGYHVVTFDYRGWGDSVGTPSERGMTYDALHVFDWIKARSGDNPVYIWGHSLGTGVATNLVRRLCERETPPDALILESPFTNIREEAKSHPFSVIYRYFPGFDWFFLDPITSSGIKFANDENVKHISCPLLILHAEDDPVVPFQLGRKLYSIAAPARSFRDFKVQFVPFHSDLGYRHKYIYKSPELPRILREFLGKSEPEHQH
Chain of UniProt Q92685 (Q92685 whole entry, looked up): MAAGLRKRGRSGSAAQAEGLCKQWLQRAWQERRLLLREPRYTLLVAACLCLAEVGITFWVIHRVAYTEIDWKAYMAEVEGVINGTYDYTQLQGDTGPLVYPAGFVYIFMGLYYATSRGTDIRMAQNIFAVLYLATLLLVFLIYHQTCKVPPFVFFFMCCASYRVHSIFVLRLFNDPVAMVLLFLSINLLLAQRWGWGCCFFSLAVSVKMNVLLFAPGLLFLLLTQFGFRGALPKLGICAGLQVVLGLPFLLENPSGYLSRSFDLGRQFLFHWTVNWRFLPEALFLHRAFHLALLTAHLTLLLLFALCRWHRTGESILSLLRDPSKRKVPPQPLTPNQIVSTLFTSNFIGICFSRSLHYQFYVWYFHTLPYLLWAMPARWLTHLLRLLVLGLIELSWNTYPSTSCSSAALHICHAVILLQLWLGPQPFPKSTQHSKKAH
Chain of UniProt Q6NXT1 (Q6NXT1 whole entry, looked up): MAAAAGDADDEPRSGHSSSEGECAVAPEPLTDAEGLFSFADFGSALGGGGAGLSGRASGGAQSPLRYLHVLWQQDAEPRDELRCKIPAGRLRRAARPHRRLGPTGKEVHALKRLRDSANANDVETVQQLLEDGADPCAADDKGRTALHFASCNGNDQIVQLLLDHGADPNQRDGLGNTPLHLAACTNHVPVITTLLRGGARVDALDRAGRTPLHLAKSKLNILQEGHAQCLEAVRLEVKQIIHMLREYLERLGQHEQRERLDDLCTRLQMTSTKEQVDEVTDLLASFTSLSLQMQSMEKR

| Target | log2 fold change [1] | log2 fold change (vorinostat) | log2 fold change (silmitasertib) | log2 fold change [2] | log2 fold change (entospletinib) |
| --- | --- | --- | --- | --- | --- |
| ASCC2 (UniProt Q9H1I8) | -0.008 | -0.048 | 0.077 | 0.026 | -0.017 |
| ALG3 (UniProt Q92685) | -0.107 | 0.461 (active) | 0.285 | -0.157 | -0.01 |
| ALDH5A1 isoform 2 (UniProt P51649) | -0.02 | 0.371 (active) | -0.005 | -0.057 | 0.003 |
| ABHD12 isoform 2 (UniProt Q8N2K0) | -0.003 | 0.392 (active) | -0.026 | -0.023 | -0.023 |
| AP3D1 isoform 2 (UniProt O14617) | 0.179 | -0.738 (active) | 0.02 |  |  |
| ARL1 (UniProt P40616) | 0.017 | -0.293 (active) | -0.048 | 0.027 | 0.034 |
| AHCYL1 (UniProt O43865) | 0.021 | -0.287 (active) | -0.021 | 0.045 | -0.03 |
| ASPH (UniProt Q12797) | 0 | 0.131 | -0.008 | 0.029 | -0.016 |
| ANKRD54 (UniProt Q6NXT1) | 0.023 | -0.245 (active) | 0.007 | -0.076 | -0.006 |
